Assay results: the supplement of paper PMC11732987, “Enantioselective OTUD7B fragment discovery through chemoproteomics screening and high-throughput optimisation” (Communications Chemistry, 2025)

Columns and labels:
Assay in all cases: log2 ratio of Biotin-Ahx-Ub-VS probe labelling (fragment/DMSO); higher = less target engagement (more negative = stronger competition), active = hit call of the paper (q ≤ 0.05, log2 ratio ≤ -1)
Details in all cases: compound concentration: 200 uM; treatment time: 3 h
ALG13 = biological target: T1, ALG13 (UniProt Q9NP73)
T1 sequence (whole entry): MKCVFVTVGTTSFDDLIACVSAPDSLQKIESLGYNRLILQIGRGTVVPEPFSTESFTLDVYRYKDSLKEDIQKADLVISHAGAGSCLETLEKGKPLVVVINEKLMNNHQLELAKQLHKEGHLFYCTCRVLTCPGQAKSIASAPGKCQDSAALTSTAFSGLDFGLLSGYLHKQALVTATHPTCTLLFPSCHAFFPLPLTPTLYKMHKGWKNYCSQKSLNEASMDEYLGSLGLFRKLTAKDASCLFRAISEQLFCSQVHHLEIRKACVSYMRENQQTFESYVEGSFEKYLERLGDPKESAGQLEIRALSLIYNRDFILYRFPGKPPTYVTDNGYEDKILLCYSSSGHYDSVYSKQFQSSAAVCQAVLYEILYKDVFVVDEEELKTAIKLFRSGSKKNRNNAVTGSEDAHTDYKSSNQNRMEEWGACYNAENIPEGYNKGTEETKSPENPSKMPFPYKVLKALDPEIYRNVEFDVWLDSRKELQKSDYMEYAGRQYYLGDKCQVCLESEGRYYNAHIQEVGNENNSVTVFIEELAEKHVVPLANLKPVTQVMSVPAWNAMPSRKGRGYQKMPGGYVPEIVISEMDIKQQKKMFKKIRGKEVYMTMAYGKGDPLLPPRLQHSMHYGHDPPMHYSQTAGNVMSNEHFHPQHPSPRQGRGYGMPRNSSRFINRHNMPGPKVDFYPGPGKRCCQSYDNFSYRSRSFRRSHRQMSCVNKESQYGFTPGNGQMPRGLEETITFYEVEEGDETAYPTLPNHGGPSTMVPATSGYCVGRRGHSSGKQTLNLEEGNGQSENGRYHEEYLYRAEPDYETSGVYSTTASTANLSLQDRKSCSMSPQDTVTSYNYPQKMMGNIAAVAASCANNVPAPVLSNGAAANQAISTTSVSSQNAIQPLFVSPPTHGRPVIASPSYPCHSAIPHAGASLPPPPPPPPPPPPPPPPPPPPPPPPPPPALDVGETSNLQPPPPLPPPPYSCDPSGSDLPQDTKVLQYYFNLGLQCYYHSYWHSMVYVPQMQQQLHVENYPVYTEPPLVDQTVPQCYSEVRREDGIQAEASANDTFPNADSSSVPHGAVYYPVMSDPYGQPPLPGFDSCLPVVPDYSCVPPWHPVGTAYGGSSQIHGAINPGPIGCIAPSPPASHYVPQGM
Procedure, shortened: (§1)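 Values give the average log2 ratio of fragment to vehicle, assessed by unpaired t-test on global-median-normalised Spectronaut label-free quantities. Proteins needed ≥2 unique peptides. HEK293T lysate (495 µg per sample) was treated in triplicate with fragment at 200 µM or vehicle for 3 h and then with Biotin-Ahx-Ub-VS at 0.5 µM final for 1 h. Labelled DUBs were NeutrAvidin-enriched, digested and run by diaPASEF LC-MS/MS.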

ATXN3 = ATXN3 (UniProt P54252)
ATXN3, sequence (P54252 whole entry): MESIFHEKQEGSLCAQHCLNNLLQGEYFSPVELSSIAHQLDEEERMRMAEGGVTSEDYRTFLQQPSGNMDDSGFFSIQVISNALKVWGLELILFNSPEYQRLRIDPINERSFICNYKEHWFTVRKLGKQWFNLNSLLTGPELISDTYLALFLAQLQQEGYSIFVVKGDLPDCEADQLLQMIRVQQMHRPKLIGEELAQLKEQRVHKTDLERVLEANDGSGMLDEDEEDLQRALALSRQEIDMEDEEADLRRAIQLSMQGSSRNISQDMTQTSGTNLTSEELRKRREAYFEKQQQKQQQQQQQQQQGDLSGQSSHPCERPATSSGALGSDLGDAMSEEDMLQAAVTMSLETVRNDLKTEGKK
Procedure, shortened: as §1

BAP1 = biological target: T2, BAP1 (UniProt Q92560)
T2 sequence (whole entry): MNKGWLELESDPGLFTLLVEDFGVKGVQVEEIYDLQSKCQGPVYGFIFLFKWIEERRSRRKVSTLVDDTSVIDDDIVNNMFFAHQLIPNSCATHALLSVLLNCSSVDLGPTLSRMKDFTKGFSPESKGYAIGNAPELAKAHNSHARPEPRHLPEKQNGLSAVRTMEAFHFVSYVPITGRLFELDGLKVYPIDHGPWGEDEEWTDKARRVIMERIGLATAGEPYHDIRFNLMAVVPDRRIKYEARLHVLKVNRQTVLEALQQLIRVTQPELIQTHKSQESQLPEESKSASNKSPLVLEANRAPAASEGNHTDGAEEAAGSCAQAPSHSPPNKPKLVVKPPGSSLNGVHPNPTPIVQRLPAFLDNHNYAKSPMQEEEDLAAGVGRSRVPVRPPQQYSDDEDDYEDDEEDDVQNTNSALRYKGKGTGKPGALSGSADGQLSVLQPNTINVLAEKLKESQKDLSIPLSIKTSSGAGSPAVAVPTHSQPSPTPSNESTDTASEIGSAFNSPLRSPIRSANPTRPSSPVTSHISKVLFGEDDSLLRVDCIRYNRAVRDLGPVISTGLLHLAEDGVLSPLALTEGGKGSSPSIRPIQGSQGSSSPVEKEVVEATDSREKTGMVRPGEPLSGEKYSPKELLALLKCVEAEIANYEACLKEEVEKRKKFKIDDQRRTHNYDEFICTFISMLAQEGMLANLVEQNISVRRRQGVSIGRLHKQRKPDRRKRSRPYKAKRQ
Procedure, shortened: as §1

EIF3F = EIF3F (UniProt O00303)
EIF3F, sequence (O00303 whole entry): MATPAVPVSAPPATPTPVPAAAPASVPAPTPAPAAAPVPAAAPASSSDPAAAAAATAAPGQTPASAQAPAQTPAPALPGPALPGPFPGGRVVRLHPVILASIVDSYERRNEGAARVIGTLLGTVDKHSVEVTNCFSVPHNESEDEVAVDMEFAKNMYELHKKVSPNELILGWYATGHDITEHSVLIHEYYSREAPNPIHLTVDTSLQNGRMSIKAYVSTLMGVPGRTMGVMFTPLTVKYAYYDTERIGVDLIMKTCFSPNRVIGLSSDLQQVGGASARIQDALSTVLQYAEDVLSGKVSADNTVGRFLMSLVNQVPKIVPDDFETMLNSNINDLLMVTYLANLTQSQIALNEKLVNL
Procedure, shortened: as §1

EIF3H = EIF3H (UniProt O15372)
EIF3H, sequence (O15372 whole entry): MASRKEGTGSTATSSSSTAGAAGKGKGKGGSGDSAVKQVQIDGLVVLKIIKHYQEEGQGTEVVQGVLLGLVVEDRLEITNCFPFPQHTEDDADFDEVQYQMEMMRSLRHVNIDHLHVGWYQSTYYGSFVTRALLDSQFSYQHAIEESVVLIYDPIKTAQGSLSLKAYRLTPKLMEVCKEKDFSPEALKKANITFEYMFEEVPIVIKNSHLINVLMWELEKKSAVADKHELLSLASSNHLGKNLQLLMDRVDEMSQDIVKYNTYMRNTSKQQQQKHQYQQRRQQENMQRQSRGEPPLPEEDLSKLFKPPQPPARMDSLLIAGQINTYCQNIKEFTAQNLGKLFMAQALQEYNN
Procedure, shortened: as §1

FAM105A = biological target: T3, FAM105A (UniProt Q9NUU6)
T3 sequence (whole entry): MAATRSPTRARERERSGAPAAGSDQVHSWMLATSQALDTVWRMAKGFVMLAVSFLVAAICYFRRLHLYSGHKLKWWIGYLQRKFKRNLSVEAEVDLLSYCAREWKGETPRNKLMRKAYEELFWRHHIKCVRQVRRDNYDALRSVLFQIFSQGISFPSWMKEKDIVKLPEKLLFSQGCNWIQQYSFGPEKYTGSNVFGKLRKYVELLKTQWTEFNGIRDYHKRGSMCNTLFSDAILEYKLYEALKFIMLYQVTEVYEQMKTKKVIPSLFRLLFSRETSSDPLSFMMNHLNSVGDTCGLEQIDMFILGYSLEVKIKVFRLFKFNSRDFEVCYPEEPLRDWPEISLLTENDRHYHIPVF
Procedure, shortened: as §1

OTUB1 = OTUB1 (UniProt Q96FW1)
OTUB1, sequence (Q96FW1 whole entry): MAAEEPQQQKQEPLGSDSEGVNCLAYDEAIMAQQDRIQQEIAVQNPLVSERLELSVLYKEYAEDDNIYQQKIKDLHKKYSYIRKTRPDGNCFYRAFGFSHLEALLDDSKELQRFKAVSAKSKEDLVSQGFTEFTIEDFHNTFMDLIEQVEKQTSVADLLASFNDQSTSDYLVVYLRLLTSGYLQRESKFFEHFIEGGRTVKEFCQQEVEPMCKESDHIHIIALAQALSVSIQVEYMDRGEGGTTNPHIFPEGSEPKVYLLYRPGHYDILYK
Procedure, shortened: as §1

OTUD4 = biological target: T4, OTUD4 (UniProt Q01804)
T4 sequence (whole entry): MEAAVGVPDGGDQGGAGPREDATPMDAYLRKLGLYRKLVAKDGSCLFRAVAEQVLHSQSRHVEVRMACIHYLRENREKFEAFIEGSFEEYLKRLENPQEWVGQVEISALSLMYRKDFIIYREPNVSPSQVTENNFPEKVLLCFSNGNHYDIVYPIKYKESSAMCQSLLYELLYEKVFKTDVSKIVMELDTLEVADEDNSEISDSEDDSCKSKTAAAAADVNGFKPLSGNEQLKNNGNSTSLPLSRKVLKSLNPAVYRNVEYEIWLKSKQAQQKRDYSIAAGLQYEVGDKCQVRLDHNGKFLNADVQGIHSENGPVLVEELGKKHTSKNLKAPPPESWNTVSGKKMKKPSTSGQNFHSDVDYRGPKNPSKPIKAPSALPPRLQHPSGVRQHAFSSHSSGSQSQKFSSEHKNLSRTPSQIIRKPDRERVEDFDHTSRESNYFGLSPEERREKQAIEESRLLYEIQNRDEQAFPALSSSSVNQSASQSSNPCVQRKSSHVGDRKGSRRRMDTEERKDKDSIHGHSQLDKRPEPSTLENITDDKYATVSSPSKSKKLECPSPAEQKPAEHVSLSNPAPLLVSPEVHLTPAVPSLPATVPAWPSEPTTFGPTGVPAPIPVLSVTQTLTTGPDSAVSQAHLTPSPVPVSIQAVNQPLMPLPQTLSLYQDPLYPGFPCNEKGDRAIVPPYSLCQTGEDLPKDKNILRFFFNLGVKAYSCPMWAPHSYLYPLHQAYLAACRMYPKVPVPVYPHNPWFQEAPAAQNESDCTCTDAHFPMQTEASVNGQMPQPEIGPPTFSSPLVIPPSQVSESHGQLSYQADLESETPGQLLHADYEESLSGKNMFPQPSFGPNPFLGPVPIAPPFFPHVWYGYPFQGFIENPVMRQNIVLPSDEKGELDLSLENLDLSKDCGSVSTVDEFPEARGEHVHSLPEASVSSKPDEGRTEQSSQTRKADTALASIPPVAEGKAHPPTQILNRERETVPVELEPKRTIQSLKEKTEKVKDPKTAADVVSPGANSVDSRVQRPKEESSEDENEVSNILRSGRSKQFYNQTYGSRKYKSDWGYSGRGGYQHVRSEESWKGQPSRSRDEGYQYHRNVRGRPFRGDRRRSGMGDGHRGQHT
Procedure, shortened: as §1

OTUD5 = biological target: T5, OTUD5 (UniProt Q96G74)
T5 sequence (whole entry): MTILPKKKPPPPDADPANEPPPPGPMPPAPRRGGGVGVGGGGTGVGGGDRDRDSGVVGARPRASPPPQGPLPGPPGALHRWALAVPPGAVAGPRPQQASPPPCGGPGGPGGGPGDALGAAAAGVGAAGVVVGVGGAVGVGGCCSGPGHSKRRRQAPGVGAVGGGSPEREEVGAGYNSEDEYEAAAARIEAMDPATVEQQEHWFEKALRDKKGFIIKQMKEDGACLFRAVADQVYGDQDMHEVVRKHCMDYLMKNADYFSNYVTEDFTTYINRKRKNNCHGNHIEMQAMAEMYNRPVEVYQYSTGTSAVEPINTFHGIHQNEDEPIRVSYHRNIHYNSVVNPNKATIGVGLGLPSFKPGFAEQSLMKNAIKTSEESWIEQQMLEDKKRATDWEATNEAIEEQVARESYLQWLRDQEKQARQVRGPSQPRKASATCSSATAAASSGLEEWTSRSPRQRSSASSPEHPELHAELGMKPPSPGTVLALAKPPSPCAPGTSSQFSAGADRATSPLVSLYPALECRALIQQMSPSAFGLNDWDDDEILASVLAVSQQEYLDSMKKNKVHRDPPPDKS
Procedure, shortened: as §1

Measured: log2 ratio of Biotin-Ahx-Ub-VS probe labelling

O=C(CCl)NC1CCC2(CC1)OCCO2
inactive: ALG13 0.0856 | ATXN3 -0.347 | BAP1 -0.944 | EIF3F -0.268 | EIF3H 0.0155 | FAM105A 0.137 | OTUB1 -0.114 | OTUD4 -0.376 | OTUD5 -0.414
